This note sets out measurements from PubChem BioAssay (NCI).

Common to all, as to experiment: NCI-60 one-dose screen, 48 h (100 = growth as untreated, 0 = no growth, -100 = all killed)
Holding throughout (conditions): 10 µM unless noted

The test system of assay [1] is HCT-15 colon.
Assay [2] relates to HT29 colon.
Assay [3] deals with SNB-75 CNS.
Assay [4] relates to SNB-19 CNS.
In assay [5] the test system is U251 CNS.
Assay [6] concerns PC-3 prostate.
Assay [7] has as its system SK-MEL-5 melanoma.
For assay [8], the system named is UACC-62 melanoma.
Assay [9] relates to LOX IMVI melanoma.
For assay [10], the system named is SK-MEL-28 melanoma.

About 83,000 compounds went through this panel and 20% of them were active in at least one assay; those are over-represented in the sample as a whole.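 For each line, cells grew in 96-well plates with the test compound present at a single concentration for 48 hours.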 Activity calls are given as the source filed them. How the source made its calls: active means growth percent below 10; inactive means the rest.

`CC(=O)N1N=C(c2ccc(C)cc2)CC1c1cn(-c2ccccc2)nc1-c1cccc(Nc2ccnc3cc(Cl)ccc23)c1` (stereo not given): the growth in assay [1] was 62.2% (inactive); in assay [2], 47.7% (inactive); in [3], 102% (inactive); in assay [4], 83.4% (inactive); in assay [5], 14.9% (inactive); in assay [6], 99.8% (inactive). Moreover, the growth was 73.8% (inactive) in [7], 82.2% (inactive) in assay [8], 10.4% (inactive) in assay [9] and 51.9% (inactive) in assay [10].
For `Cc1ccc2cc3c(NC(=O)c4cccnc4)nn(C)c3nc2c1`, the growth in assay [1] was 91.6% (inactive); in assay [2], 75.8% (inactive); in assay [3], 73.8% (inactive); in assay [4] it was 82.6% (inactive); in assay [5] it was 85.2% (inactive); in [6] it was 62.5% (inactive). For the same molecule, the growth is 83.1% (inactive) in assay [7], 88.7% (inactive) in assay [8], 92.4% (inactive) in assay [9] and 96% (inactive) in assay [10].
Regarding `COc1cc(-c2n/c(=C\c3c(O)[nH]c4cc(Cl)ccc34)cc3c2=Nc2ccccc2-3)cc(OC)c1OC`, the growth in [1] was 93.7% (inactive); in assay [2], 24.3% (inactive); in assay [3] it was 36.1% (inactive); in [4], 63.9% (inactive); in assay [5], 23.8% (inactive); in assay [6], 52.2% (inactive). In addition, the growth is 27.2% (inactive) in assay [7], 56.8% (inactive) in [8], 34.3% (inactive) in [9] and 43% (inactive) in [10].
Regarding `Cc1ccc2nc(CN(CCN(Cc3nc4ccc(C)cc4[nH]3)Cc3nc4ccc(C)cc4[nH]3)Cc3nc4ccc(C)cc4[nH]3)[nH]c2c1`, the growth in [1] is -94.3% (active); in assay [2], -98.2% (active); in assay [3], -100% (active); in [4] it was -100% (active); in [5] it was -94.1% (active); in [6] it was -83.4% (active). Also, the growth in assay [7] is -100% (active); in assay [8] it was -85.3% (active); in assay [9] it was -90.8% (active); in assay [10], -94.8% (active).
For the molecule `CCCCNCC(O)c1cc(-c2ccc(C(F)(F)F)cc2)nc(-c2ccc(C(F)(F)F)cc2)c1` (stereo not given), the growth in assay [1] is -64.7% (active); in assay [2], -77% (active); in assay [3] it was -85% (active); in [4] it was -77.1% (active); in [5], -92.1% (active); in assay [6] it was -81.1% (active). In addition, the growth is -24.2% (active) in assay [7], -83.4% (active) in [8], -67.2% (active) in assay [9] and -85.3% (active) in assay [10].
As for `C#CC[C@@H]1C[C@]2(C)[C@H]3CC[C@@H]4[C@H]5C(C(=C)C)CC[C@]5(C(=O)NCCCN5CCN(CCCN)CC5)CC[C@@]4(C)[C@]3(C)CC[C@H]2C(C)(C)[C@H]1OC(C)=O` (stereo not given in full), the growth in [1] is -50.4% (active); in [2], -68.7% (active); in assay [3] it was -95.7% (active); in assay [4], -8.5% (active); in assay [5], -68.2% (active); in assay [6], 8.53% (active). In addition, the growth in assay [7] was 83.3% (inactive); in [8], -85.6% (active); in [9], -85.3% (active); in assay [10], -59.5% (active).
Turning to `Nc1nc(N)c2cc(Sc3ccc(Cl)cc3)ccc2n1`, the growth was 20.5% (inactive) in [1]; 14.8% (inactive) in assay [2]; 48.2% (inactive) in assay [3]; 40% (inactive) in assay [4]; 24.7% (inactive) in assay [5]; 25.2% (inactive) in assay [6]. Besides, the growth in assay [7] was 17.8% (inactive); in assay [8] it was 24.4% (inactive); in assay [9], 27% (inactive); in [10], 54% (inactive).
On to `COc1ccc(Br)c2ccccc12`, for which the growth in [1] is 110% (inactive); in assay [2], 110% (inactive); in [3] it was 93.7% (inactive); in assay [4], 116% (inactive); in assay [5], 114% (inactive); in [6], 102% (inactive). The growth is 107% (inactive) in assay [7], 107% (inactive) in assay [8], 101% (inactive) in assay [9] and 122% (inactive) in [10].
Consider `COc1ccc([C@@H]2[C@@H](Cl)C(=O)N2c2cc(OC)c(OC)c(OC)c2)cc1C`, for which the growth in [1] is 15.8% (inactive); in assay [2] it was 11.1% (inactive); in assay [3] it was 75.6% (inactive); in assay [4] it was 33.6% (inactive); in [5], 12.9% (inactive); in [6], 28.9% (inactive). Moreover, the growth in assay [7] was -13.8% (active); in assay [8], 35.3% (inactive); in [9] it was 24.4% (inactive); in assay [10], 70.7% (inactive).
For `NC(=O)c1noc(C(=O)c2ccccc2)c1N`, the growth in [1] was 89.4% (inactive); in [2] it was 83.6% (inactive); in assay [3], 95.9% (inactive); in assay [4] it was 90.4% (inactive); in [5], 85.8% (inactive); in assay [6], 90.9% (inactive). Besides, the growth in [7] was 97.9% (inactive); in assay [8], 96.6% (inactive); in assay [9], 98.8% (inactive); in assay [10], 98.6% (inactive).
With `O=C1C(Cl)=C(N/N=c2/[nH][nH]/c(=N/NC3=C(Cl)C(=O)c4ccccc4C3=O)c3ccccc23)C(=O)c2ccccc21`, the growth in assay [1] is 83.9% (inactive); in assay [2] it was 102% (inactive); in assay [3], 63.6% (inactive); in [4] it was 61.9% (inactive); in assay [5], 2.88% (active); in [6] it was 55.5% (inactive). In addition, the growth in assay [7] is 62.6% (inactive); in assay [8], 25.7% (inactive); in assay [9], 69.8% (inactive); in [10], 104% (inactive).
In the case of `COc1ccc(OC)c(Nc2nc(-c3c(C)nc4sccn34)cs2)c1`, the growth in assay [1] is 73.6% (inactive); in [2], 73.6% (inactive); in assay [3], 78.4% (inactive); in [4], 96.9% (inactive); in [5] it was 89.5% (inactive); in assay [6] it was 37.6% (inactive). Further, the growth was 18.8% (inactive) in assay [7], 79.6% (inactive) in assay [8], 83.4% (inactive) in [9] and 101% (inactive) in [10].
Turning to `CCCCN(CCCC)CCC(O)c1cc2ccc(C(F)(F)F)cc2c2cc(C(F)(F)F)ccc12` (stereo not given), the growth in assay [1] was 27.3% (inactive); in assay [2], 8.42% (active); in assay [3] it was 60.9% (inactive); in assay [4] it was 72.6% (inactive); in [5] it was 45.2% (inactive); in assay [6] it was 35.6% (inactive). Moreover, the growth is 38.9% (inactive) in [7], 40.8% (inactive) in assay [8], -58.4% (active) in [9] and 77.2% (inactive) in assay [10].
For the molecule `Nc1nc2ccc([C@@H]3Nc4ccc5[nH]ncc5c4[C@H]4[C@H]5CCC(C5)[C@H]43)cc2s1`, the growth in assay [1] was 29.7% (inactive); in [2] it was 5.7% (active); in [3] it was -24.8% (active); in [4], 30.8% (inactive); in assay [5] it was 23.8% (inactive); in [6], 6.63% (active). For the same molecule, the growth was 24.4% (inactive) in [7], -88.6% (active) in assay [8], 40.7% (inactive) in [9] and 23.8% (inactive) in assay [10].
